# A selection: hits, their analogues and other compounds. The true share with any hit is near 27%.
# CYP2C9 activ: increases human cytochrome P450 2C9 activity | P11712 | 1.4% of 96,000 active | activation factor at 5 µM | AID 1024 | recombinant CYP2C9, luciferin-H conversion, luminescence; hits give high values; factor 1 = untreated enzyme, 0 = blocked;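 active means activation factor of 2 or more for CYP2C9 at a 5 µM dose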
# CYP2C9 inh: blocks human cytochrome P450 2C9; P11712; CYP2C9 Supersomes, luciferin-H conversion, luminescence; inhibition, % at 5 µM; 20% of 96,000 active;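 active means blocking of liver enzyme CYP2C9 beyond about 50% at 5 µM, limit read from the data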
# CYP2C19 inhib: inhibitors of human CYP2C19; P33261; CYP2C19 Supersomes, luciferin-H EGE luminescence, 30 min; inhibition, % at 5 µM; 21% of 96,000 active; AID 778;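 active means CYP2C19 inhibition above a set limit at 5 µM in the primary screen, cut at about 50% in these data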
# CYP2C19 act: increases human CYP2C19 enzyme activity | recombinant CYP2C19, luciferin-H EGE luminescence; hits give high values; 0 = fully inhibited enzyme, 1 = untreated enzyme | activation factor at 5 µM | 96,000 tested, under 10 active | AID 1025;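 active means activation factor of at least 2 at 5 µM in the primary screen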
# Cav3 T inh: human Cav3.2 channel inhibition, primary screen; Cav3.2-expressing cells, Fluo-4 calcium fluorescence FDSS; hits give low values; B-score at 10 µM; 4% of 100,000 active; AID 449739;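 active means single-dose well whose peak fluorescence ratio is a statistical outlier from its plate by either plate-standardised score or position-corrected B-score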
# Hits are given with their value; . = inactive; / = not tested or not shown.
SMILES,CYP2C9 activ,CYP2C9 inh,CYP2C19 inhib,CYP2C19 act,Cav3 T inh
Cc1cc(C)cc(N2CCCn3c2nc2c3c(=O)n(CC(=O)OCc3ccccc3)c(=O)n2C)c1,.,.,.,.,.
CC1CCCC(C)N1CCNC(=O)CCn1nc(-c2ccccc2)ccc1=O (stereo not given),.,.,.,.,/
Cc1ccc(N(CC(=O)NCCSCc2ccco2)S(C)(=O)=O)cc1,.,.,.,.,.
C=C(C)C(=O)Nc1cccc(C2=NOC3(C2)C[C@@H](C(N)=O)N(C(=O)/C=C/C=C/C)C3)c1 (stereo not given in full),/,/,/,/,.
O=c1c2c3c(sc2n2cnnc2n1-c1ccccc1)N(Cc1ccccc1)CCC3,.,.,.,.,.
C=CCn1c(SCC(=O)NC2CCCC2)nc2scc(-c3ccco3)c2c1=O,.,92.5,87.2,.,.
CCN(CCNC(=O)CN(C)S(=O)(=O)c1cccc2nsnc12)c1ccccc1,.,58.9,89.3,.,.
COC(=O)c1cc(NC2c3ccccc3C(=O)N2CCN2CCOCC2)cc(C(=O)OC)c1 (stereo not given),.,.,98,.,.
O=S(Cc1cc(Oc2ccccc2)nc(-c2ccccc2)n1)c1ccccc1 (stereo not given),.,78,84,.,-6.6
CCOC(=O)c1c(-c2ccccc2)csc1NC(=O)c1ccc(S(=O)(=O)N2CC(C)OC(C)C2)cc1 (stereo not given),.,77,.,.,/
CN(c1ccc(C(=O)NCCc2ccccc2)cc1)S(C)(=O)=O,.,.,.,.,.
O=S(=O)(NCCCN1CCN(c2ccccc2F)CC1)c1cccc2cccnc12,2.3,.,55,.,.
Clc1ccc(/C=N/Nc2nc(Cl)nc3ccccc23)cc1,.,.,.,.,.
COc1ccc(/C=C/C(=O)OC(C)CN2CCOCC2)cc1 (stereo not given),.,.,.,.,.
Brc1ccc(-c2nc(N/N=C/c3cccnc3)c3ccccc3n2)cc1,.,64,.,.,.
CCn1c(CC(=O)Nc2cccc(OC)c2)nnc1SCC(=O)Nc1nccs1,.,.,.,.,-5
Cc1ccc(NC(=O)C2CCCN(S(=O)(=O)c3cnc[nH]3)C2)c(Br)c1 (stereo not given),.,95,93,.,.
COc1ccc2c(c1)c(=O)oc1cc(OCC(=O)N3CCC(C)CC3)ccc12,.,.,99,.,.
CCc1nnc(NC(=O)c2c(C)nn(-c3ccccc3)c2Cl)s1,.,.,.,.,.
Cc1ccc(C(=O)N(CC(=O)NC2CCCCC2)c2ccccc2C)s1,.,62.1,.,.,.
CC1CN(CCC(=O)Nc2ccc3c(c2)CCC3)CC(C)O1 (stereo not given),.,.,51.9,.,.
CC1=CC(C)(C)N(C(=O)CSc2nnc(-c3ccc(C)cc3)o2)c2ccc(C)cc21,.,95,96,.,/
O=c1c2cnn(-c3ccc(F)cc3)c2ncn1Cc1ccccn1,.,.,56.3,.,.
COc1ccc(-c2onc3ccc(Cl)cc23)cc1,.,.,.,.,.
Cc1nn(C(C)C(=O)O)c2ccccc12 (stereo not given),.,.,.,.,.
SMILES,CYP2C9 activ,CYP2C9 inh,CYP2C19 inhib,CYP2C19 act,Cav3 T inh
Oc1ccc(Cl)cc1/C=N/c1nccs1,.,.,.,.,-3.4
COc1ccc(OC)c(NC(=O)C(CC(C)C)NC(=O)C2CCCCC2)c1 (stereo not given),.,.,.,.,.
FC(F)(F)c1cccc(N2CCN(CC3CC=CCC3)CC2)c1 (stereo not given),.,.,80,.,/
CCC1=NN(C(=O)C(=O)Nc2ccccc2OC)C(O)(C(F)(F)F)C1 (stereo not given),.,62,.,.,.
CN(C)/C=C(\C(=O)c1ccc(Cl)cc1)c1nnnn1-c1ccc(Cl)cc1,/,/,/,/,.
Cc1sc2nc(CN3CCOCC3)nc(NS(=O)(=O)c3ccc4c(c3)OCCO4)c2c1C,.,80.2,.,.,.
COc1ccc(C)cc1NS(=O)(=O)c1ccc(Br)s1,.,.,97.9,.,.
O=c1oc2ccccc2c2c1ncn2C1CCCCC1,.,.,.,.,.
O=C(NCc1cccnc1)c1sc2ccccc2c1Cl,.,.,88,.,.
CC1=C(C)/C(=N\OS(=O)(=O)c2ccccc2)C=CC1=O,.,.,.,.,.
Cc1cc(C(F)(F)F)n2ncc(C(=O)O)c2n1,2,.,.,.,.
COc1ccc(-n2nnnc2-c2cccnc2)cc1,.,.,55.0,.,.
Cc1nc(N)c2c(Cc3cccc4ccccc34)nn(C(C)(C)C)c2n1,/,/,/,/,.
Cc1cc(NCCCn2ccnc2)n2ncc(-c3ccccc3)c2n1,.,98.5,98.9,.,/
O=C(Nc1ccc(Cl)c(C(F)(F)F)c1)[C@@H]1CC=C[C@@H]2CCN(C3CC3)C(=O)[C@@H]21,/,/,/,/,.
COc1ccc(C(=O)CN2C(=O)NC(C)(c3ccccc3)C2=O)cc1OC (stereo not given),.,.,.,.,.
OCCN1CCN(CCOc2cccc(Cl)c2)CC1,.,.,.,.,.
Cc1ccc(CNC(=O)C(NS(=O)(=O)c2cccs2)C(C)C)cc1 (stereo not given),.,52,85,.,.
COc1ccc(N2CCC(CNC(=O)Nc3ccccc3)C2)cc1 (stereo not given),.,.,60,.,.
CCOC(=O)CC1=NC(=O)CS1,.,.,.,.,.
CCOC(=O)C1C(=O)Oc2ccc3ccccc3c2C1C1CCOC1=O (stereo not given),.,.,60,.,.
O=C(NC1CCCc2ccccc21)C1CCN(S(=O)(=O)c2cccc3nonc23)CC1 (stereo not given),.,.,.,.,.
CC12CC(NC(=O)N1c1ccc(C(=O)N3CCN(c4ccccn4)CC3)cc1)c1ccccc1O2 (stereo not given),.,.,.,.,/
CCC(c1nnnn1C(C)(C)C)N1CCN(c2cc(Cl)ccc2C)CC1 (stereo not given),.,79.4,.,.,-3.78
Cc1cc(C)n2nc3nc(N4CCCCC4)nc(-c4ccco4)c3c2n1,.,.,.,.,.
SMILES,CYP2C9 activ,CYP2C9 inh,CYP2C19 inhib,CYP2C19 act,Cav3 T inh
Cc1nn(C)c(C)c1S(=O)(=O)N1CCCC(C(=O)NCCc2ccc(Cl)cc2)C1 (stereo not given),.,.,.,.,.
Cn1cc(S(=O)(=O)NCc2cccs2)c(=O)n(C)c1=O,.,.,.,.,.
COCCN(C(=O)Cc1cccs1)c1nnc(-c2ccncc2)s1,.,73.2,97.5,.,.
O=C1c2ccccc2C(=O)N1Cc1nc2ccccc2c(=O)n1CCN1CCOCC1,/,/,/,/,.
Fc1ccc(-c2n[nH]c(=S)n2CC2CCCO2)cc1 (stereo not given),.,.,.,.,.
O=C(CC(c1ccccc1)c1ccccc1)OCn1nnc2ccccc2c1=O,.,95,85,.,-4.9
COc1ccc(C(CNC(=O)c2ccc3c(c2)C(=O)N(CCC(C)C)C3=O)N2CCOCC2)cc1 (stereo not given),.,88,88,.,.
Cc1ccccc1Nc1nc(-c2sc(NC(=O)c3cccc(Cl)c3)nc2C)cs1,.,.,.,.,.
Cc1nnc(NC(=O)CSc2nc3ccccc3o2)s1,/,/,/,/,.
Cc1cc(C(F)(F)F)nc(SCC(=O)Nc2ccccc2)n1,.,.,91.0,.,.
O=C(CN1CCC(O)CC1)N1c2ccccc2C=Cc2ccccc21,.,.,.,.,.
CN(c1ccc(OCC(=O)NC2CCCC2)cc1)S(=O)(=O)c1cccs1,.,72,.,.,.

# From PubChem BioAssay
